High-throughput results from PubChem.
This is a sample that favours compounds with a hit; in the whole collection about 10% have one here.
Six1-Eya2 inh: inhibitors of human Six1/Eya2 interaction; 360,000 compounds, 0.56% hits; activity change, % (no concentration beside the values); AID 651725; Q15475+O00167; AlphaScreen GST-Six1/His-Eya2 binding, biochemical; hits give low values; in the data active means activity change below about -65%; inconclusive means mostly about -30% to -63%
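AlphaScreen luminescence read after one hour at 37 °C in darkness. Pin-transferred compounds met GST-Six1 and His-Eya2 protein (5X stock 250 nM/500 nM) plus glutathione donor and Ni-chelate acceptor beads (5X, 50 ug/mL).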
JMJD2A Tudor inh: blocks the human JMJD2A Tudor domain; 390,000 compounds, 4.4% hits; O75164; AID 504339; AlphaScreen JMJD2A-Tudor / H3K4me3 peptide binding; Potency, µM (series often up to 114 µM), most hits filed as inhibitors; further: nearly all actives have a fitted effect of over 50% in size
HP1b binding inh: blocks HP1-beta chromodomain binding to methylated histone tails; P83916; Potency, µM (top dose mostly 114 µM), most hits filed as inhibitors; 390,000 compounds, 0.56% hits; AlphaScreen HP1-beta / biotin-H3K9me3 peptide binding; further: nearly all actives have a fitted effect of over 70% in size
Target sequence (P83916 whole entry, looked up): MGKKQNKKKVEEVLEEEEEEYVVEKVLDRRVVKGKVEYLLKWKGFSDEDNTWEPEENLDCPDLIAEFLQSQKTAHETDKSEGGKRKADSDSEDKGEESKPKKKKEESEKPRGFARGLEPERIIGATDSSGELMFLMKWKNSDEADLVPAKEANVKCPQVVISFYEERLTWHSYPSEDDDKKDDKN
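HP1-beta protein (50 nM final) preincubated 30 min at room temperature with biotinylated H3(1-18)K9me3 peptide (50 nM) in PBS pH 7.4, 0.01% Tween-20, then compound added for 30 min. AlphaScreen streptavidin donor/nickel chelate acceptor beads (10 ug/mL final), 30 min dark, luminescence read.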
CtBP-E1A inh: inhibitors of CtBP/E1A interaction; activity change, % (test concentration not listed); AlphaScreen GST-E1A/His-CtBP binding, 1536-well; hits give low values; AID 651724; 340,000 compounds, 0.49% hits; in the data active means activity change below about -65%; inconclusive means mostly about -30% to -63%
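Homogeneous bead-based format: GST-tagged E1A captured on glutathione donor beads, His-tagged CtBP on nickel acceptor beads; compounds precede bead addition by 2 h at 37 °C.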
BAZ2B inh: inhibitors of human BAZ2B bromodomain; Q9UIF8; AlphaScreen BAZ2B-H3K14Ac peptide displacement; Potency, µM (top dose mostly 114 µM), hits mostly inhibitors; 360,000 compounds, 4.4% hits; AID 504333; further: nearly all actives have a fitted effect of over 60% in size
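Multi-concentration screen (max 110 uM) measuring displacement of acetylated histone H3 peptide from BAZ2B by AlphaScreen, using 50 nM protein, 50 nM peptide and 10 ug/mL streptavidin donor plus Ni-chelate acceptor beads.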
G9a inh: inhibitors of human histone lysine methyltransferase G9a. Q96KQ7. G9a H3K9 monomethylation, AlphaScreen, 2 h. Potency, µM (doses to about 102 µM), hits mostly inhibitors. 350,000 compounds, 8.8% hits. AID 504332; further: nearly all actives have a fitted effect of over 75% in size
Target sequence (Q96KQ7 913-1193 limits assumed): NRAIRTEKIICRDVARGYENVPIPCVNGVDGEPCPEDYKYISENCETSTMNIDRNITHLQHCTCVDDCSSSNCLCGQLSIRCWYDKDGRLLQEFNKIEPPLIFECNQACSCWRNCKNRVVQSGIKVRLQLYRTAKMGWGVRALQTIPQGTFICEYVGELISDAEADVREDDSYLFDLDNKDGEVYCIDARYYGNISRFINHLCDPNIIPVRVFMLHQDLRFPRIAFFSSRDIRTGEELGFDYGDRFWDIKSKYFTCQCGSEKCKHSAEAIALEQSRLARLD
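Using a bead-based AlphaScreen, monomethylated H3K9 product from 2 h room-temperature reactions (G9a 20 nM, peptide 500 nM, SAM 20 uM) was detected with 0.5 ug/mL rabbit anti-H3K9me1 antibody.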
A number is an active result; – = inactive; ? = inconclusive; · = no result shown; [ ] = dose if it differs, or a comment. Unless noted, the call rests on the fitted dose curve; in most records, active means well fitted inhibition curve with a large enough effect; inconclusive means small, poorly fitted or top-dose-only effect; inactive means no such curve, though single readings can be large or run the other way.

SMILES | Six1-Eya2 inh | JMJD2A Tudor inh | HP1b binding inh | CtBP-E1A inh | BAZ2B inh | G9a inh
CCn1ccc2cc(S(=O)(=O)N3CCCN(C(=O)Nc4ccccc4C(F)(F)F)CC3)ccc21 | · | – | – | · | – | –
CCNc1ncc2nc(C)c(=O)n(CCc3ccccc3)c2n1 | · | · | · | · | · | –[0.501 µM]
O=C(C1CC1)N1CCN(c2nc3ccc(F)cc3s2)CC1 | · | – | – | · | – | –
CCN(CC)c1ccc(NC(=O)c2cccn2-c2nnc(N3CCCCC3)s2)c(C)c1 | · | 50.1µM | ? | · | 31.6µM | ?
O=C1/C(=C/c2ccc(O)c(O)c2)Oc2cc(O)ccc21 | – | – | – | – | 56.2µM | ?
O=c1[nH]c(S)c(/C=C2\C=Nc3ccccc32)s1 | – | ? | ? | – | 11µM | 14µM
S=c1[nH]nc(C2COc3ccccc3O2)o1 (centres undefined) | – | – | – | – | – | 32µM
CSc1nc(=S)cc(C)[nH]1 | – | 25µM | ? | – | – | ·
COCCn1c(SCC(=O)c2ccc(OC)cc2)nc2cc(C(=O)NC3CCCC3)ccc2c1=O | · | – | – | · | – | –
CCCCCCCCCCCCCCCC(=O)NCC(COP(=O)([O-])OCC[N+](C)(C)C)OCC (centres undefined) | · | · | · | · | · | –[12.7 µM]
CCCN(CC(=O)Nc1cccc(S(N)(=O)=O)c1)CC(=O)Nc1ccc(F)c(F)c1F | – | – | – | – | – | –
O=C(NC1CC1)c1ccc(S(=O)(=O)NC2CCCCCC2)cc1 | – | – | – | – | – | –
CC(C)CC(OC(=O)CNC(=O)c1ccccc1)C(=O)Nc1cc(C(F)(F)F)ccc1Cl (centres undefined) | · | – | · | · | · | ·
Cc1cc(C)c(S(=O)(=O)/N=C2/C=C(SCC(=O)O)C(=O)c3ccccc32)cc1C | – | 25.1µM | 35.5µM | – | 35.5µM | 5.62µM
COc1ccc(-n2c(Cc3cccn3C)nnc2SCC(N)=O)cc1 | – | – | – | – | – | 50µM
Cc1c(C(=O)NCc2ccccc2Cl)sc2nc[nH]c(=O)c12 | · | – | – | · | – | –
Cc1ccc(CNC(=O)c2cc3c(=O)n(Cc4cccnc4)ccc3nc2C)cc1 | · | – | – | · | – | –
CCNC(=S)N(Cc1ccco1)Cc1cc2cc3c(cc2[nH]c1=O)OCCO3 | – | – | – | – | – | –
Cc1ccc(N2C(=O)CCSC23C(=O)N(Cc2ccccc2)c2ccccc23)cc1F (centres undefined) | · | ? | – | · | – | ?
O=C(Cc1ccc(Cl)c(Cl)c1)Nc1ccccc1N1CCOCC1 | – | – | – | – | · | 79µM
CCCn1c(COc2cccc(C)c2)nc2ccccc21 | · | – | – | · | – | –
COc1ccc(C(=O)N2c3ccccc3C(C)(c3ccc(Cl)cc3)CC2(C)C)cc1 (centres undefined) | · | – | – | · | – | –
Cc1ccc(-c2n[nH]c(=S)n2/N=C/c2cccs2)cc1 | – | 28.2µM | – | – | – | 1µM
CC1CCCCN1S(=O)(=O)c1cccc2cccnc12 (centres undefined) | – | – | – | – | – | 32µM
O=C(O)C1CSC(c2coc3ccccc3c2=O)N1 (centres undefined) | – | 25.1µM | ? | – | 50.1µM | ?
SMILES | Six1-Eya2 inh | JMJD2A Tudor inh | HP1b binding inh | CtBP-E1A inh | BAZ2B inh | G9a inh
COc1cccc2c1C(=O)c1c(O)c3c(c(O)c1C2=O)CC(O)(C(C)=O)CC3OC1CC(O)C(O)C(C)O1 (centres undefined) | – | ? | ? | – | · | ·
Cc1cccc(-n2ncc3c(N4CCN(c5ccccc5)CC4)ncnc32)c1 | · | 15.8µM | – | · | – | –
Cc1oc(/N=C/c2c(O)ccc3ccccc23)c(C#N)c1C | · | · | · | · | · | 1.58µM
COc1cc(CNC2CCCCC2OC)cc(OC)c1 (centres undefined) | – | 5.6µM | ? | · | 56µM | ?
COc1cc(N=c2ssnc2Cl)c(OC)cc1Cl | – | 25µM | 11µM | ? | 28µM | 1.1µM
CCN(CC)CCCNC(=O)c1ccc(Cn2c(SCc3ccccc3)nc3cccnc32)cc1 | · | – | – | · | – | –
COc1cc(C(=S)N2CCOCC2)cc(Br)c1OS(=O)(=O)c1ccccc1 | – | ? | – | – | – | ·
COc1ccc(C(=O)Oc2cc(N)n(S(=O)(=O)c3ccc(C)cc3)n2)cc1 | – | – | – | – | – | –
CCCCCCSc1nnc(-c2cnn(-c3ccccc3)c2-n2cccc2)n1C | – | – | – | – | – | 40µM
CCOc1ccc(NC(C(=O)Nc2cccc(C(C)=O)c2)c2ccccc2)cc1 (centres undefined) | ? | ? | – | – | 39.8µM | 44.7µM
Cc1cccc(N(C)C(=O)CCNS(=O)(=O)c2ccc3c(c2)CCN3C(=O)C2CC2)c1 | · | – | – | · | – | –
COc1ccc(NC(=O)c2c(-c3ccc(C)cc3)nnc3ccccc23)c(OC)c1 | · | – | – | · | ? | –
CC1CCCCN1CC(=O)Nc1ccc(N2CCCCCC2)cc1 (centres undefined) | ? | 1.4µM | 22µM | – | 11µM | 3.2µM
COc1cc2c(cc1OC)C(COc1cc(C)cc(C)c1)N(C(=O)COc1ccccc1)CC2 (centres undefined) | · | – | – | · | – | ?
CCOC(=O)c1[nH]c2c(c1-c1ccc(OC)cc1)C(=O)CC(c1ccc(OC)c(OC)c1)C2 (centres undefined) | – | – | – | – | ? | 50µM
CCOc1ccc(C(=O)Nc2ccc(OCc3cc(=O)n4cccc(C)c4n3)cc2)cc1 | · | – | – | · | – | –
Cc1ccc(S(=O)(=O)N2CCC(C(=O)OCc3c(C)noc3C)CC2)cc1C | – | – | – | – | – | 40µM
CC(=O)c1ccc(NC(=O)CSc2nccn2Cc2ccco2)cc1 | · | – | – | · | – | –
Cc1cc(OCCCn2ccnc2)cc(C)c1Cl | – | ? | – | – | · | ?
CCC(CC)C(=O)N1CCc2cc(OC)c(OC)cc2C1COc1ccc2c(C)cc(=O)oc2c1 (centres undefined) | · | – | – | · | – | –
COc1cc2c3c(c1)/C(=C1/SC(NC(C)=O)=NC1=O)C(=O)N3C(C)(C)C=C2C | – | ? | ? | – | 20µM | ?
COc1ccc(/C=N/Nc2nncn2N)cc1Br | -74.9 | – | – | ? | ? | ·
CCOCCCNC(=O)c1ccc2c(c1)NC(=O)C(CS(=O)(=O)Cc1ccc(F)cc1Cl)N2 (centres undefined) | · | – | – | · | ? | ?
CC(=O)Oc1oc(-c2ccccc2)nc1C=Nc1ccccc1 | – | – | – | – | – | 50µM
S=C(NCc1ccco1)NCc1ccco1 | – | 56.2µM | 35.5µM | – | · | ·
